Shown are actives, neighbours in structure and some others; about 11% of the full set was active somewhere.
NPR1 antag = Natriuretic polypeptide receptor (hNpr1) antagonism - Primary qHTS; Atrial natriuretic peptide receptor 1 (Homo sapiens), P16066; HEK293 hNpr1 GloSensor cGMP, ANP-stimulated luminescence; Potency, µM (series often up to 46.3 µM), for the others: top-dose activity change, negative = inhibition, usual class: inhibitors; 76,000 compounds, 1.6% hits; AID 1347048, 2019; calls by dose curve; also: nearly all actives have a fitted effect of over 60% in size
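HEK293 cells stably expressing human Npr1 and cGMP GloSensor pGS-40F, loaded 2 h with 2% GloSensor reagent, given compound 30 min at room temperature. Luminescence read before and 20 min after 0.1 nM hNppA.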
HEK293 tox = Cytotoxic Profiling in HEK 293 Cell Line of Diverse Libraries Using Quantitative High-Throughput Screening | HEK 293 viability, ATP luminescence (CellTiter-Glo), 48-72 h | Potency, µM (doses to about 115 µM), for the others: top-dose activity change, negative = cytotoxicity, hits mostly inhibitors | 94,000 compounds, 6.6% hits; also: nearly all actives have a fitted effect of over 60% in size
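Pintool-delivered compounds were incubated with HEK 293 cells (250 cells/well) at 37 degree Celsius for 48 or 72 hr. ATP-dependent luminescence (CellTiter-Glo) then reported remaining viable cells.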
NIH3T3 tox = Cytotoxic Profiling in NIH 3T3 Cell Line of Diverse Libraries Using Quantitative High-Throughput Screening; NIH 3T3 viability, CellTiter-Glo ATP luminescence, 48-72 h; Potency, µM (series often up to 96.7 µM), inactives show at the highest dose activity change, negative = cytotoxicity, most hits filed as inhibitors; 94,000 compounds, 4.3% hits; also: nearly all actives have a fitted effect of over 55% in size
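Cytotoxicity is measured as loss of cellular ATP: NIH 3T3 cells (400/well) are exposed to compound for 48 or 72 hr at 37 °C, then CellTiter-Glo luminescence is imaged after 10 min at room temperature.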
Luciferase inh = Firefly luciferase inhibition profiling of diverse chemical library using quantitative high-throughput screening | Luciferin 4-monooxygenase (Photinus pyralis), P08659 | purified P. pyralis luciferase, luminescence, biochemical | Potency, µM (doses to about 115 µM), usual class: inhibitors | 76,000 compounds, 2.5% hits; also: nearly all actives have a fitted effect of over 65% in size
Target sequence (P08659 whole entry, looked up): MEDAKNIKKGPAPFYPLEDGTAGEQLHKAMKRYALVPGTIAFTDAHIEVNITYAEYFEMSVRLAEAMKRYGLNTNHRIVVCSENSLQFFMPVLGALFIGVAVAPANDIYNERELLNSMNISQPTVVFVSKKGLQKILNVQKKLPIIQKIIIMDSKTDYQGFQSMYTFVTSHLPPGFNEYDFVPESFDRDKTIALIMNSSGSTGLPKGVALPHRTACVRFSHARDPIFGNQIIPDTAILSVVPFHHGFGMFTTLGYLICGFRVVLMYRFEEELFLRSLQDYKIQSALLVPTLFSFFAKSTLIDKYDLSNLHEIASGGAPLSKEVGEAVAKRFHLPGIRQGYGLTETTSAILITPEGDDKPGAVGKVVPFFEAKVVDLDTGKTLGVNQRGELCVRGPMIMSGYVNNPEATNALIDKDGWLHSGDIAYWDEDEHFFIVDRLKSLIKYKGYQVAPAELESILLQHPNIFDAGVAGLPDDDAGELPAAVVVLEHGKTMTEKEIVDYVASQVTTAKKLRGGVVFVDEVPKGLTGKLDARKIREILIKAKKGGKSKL
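Luminescence read by CCD imager after adding enzyme (10nM final) to wells holding compound, titrated in qHTS. Substrates 10uM each D-luciferin and ATP; buffer 50mM Tris acetate pH 7.5, 10mM Mg acetate, Tween-20, BSA.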
An asterisk follows results filed as active; i = inactive; ? = inconclusive; / = no result shown; [ ] = another dose, or the depositor's remark. Unless noted, calls follow the shape of the dose curve; as a rule, active = well fitted curve in the direction sought with a large enough effect; inconclusive = small, poorly fitted or top-dose-only effect, or another doubt; inactive = no such curve, though single readings can be large; an effect the other way counts as inactive or inconclusive. % is scaled to controls: 0 for no effect and ±100 for the full control effect; potency is read from the fitted curve at half-maximal effect.

SMILES	NPR1 antag	HEK293 tox	NIH3T3 tox	Luciferase inh
Cc1c(-c2ccccc2F)[nH]c2ccc(CNC(=O)Cn3ccc(=O)[nH]c3=O)cc12	-7.1%	44.7µM*	44.7µM*	10µM*
CSCC[C@@H]1NC(=O)c2cc(NC(=O)c3ccc4ccn(C)c4c3)ccc2NC1=O	-15.0%	?	-8.5%	i
O=C(NCc1ccc(F)c(F)c1)c1ccc2nc(-c3ccncc3)oc2c1	/	?	-25.2%	/
O=C(Nc1ccc(F)cc1)[C@@H]1C[C@@H](c2cccc(C(F)(F)F)c2)N(CC2CCOCC2)C1	-18.0%	?	25.1µM*	i
COc1ccccc1CN1Cc2cc(NC(=O)c3ccc(Cl)cc3)ccc2OC(C)C1=O (centres undefined)	-4.5%	25.1µM*	?	i
CCOC(=O)[C@@H]1CN(C(=O)c2ccc(-c3cccs3)s2)[C@H]2c3cccc(F)c3O[C@@H]12	/	-30.4%	?	/
Cc1c(-c2ccccc2F)[nH]c2ccc(CNC(=O)CN3CC(=O)NC3=O)cc12	-5.1%	?	?	15.8µM*
CCN1c2cc(C(=O)NCc3ccc(C)cc3)ccc2C(=O)N2CCCCCC21 (centres undefined)	-8.3%	?	?	i
COc1ncccc1-c1cc2c(ccn2Cc2ccncc2)c(N2CCOCC2)n1	-9.2%[70.6 µM]	-30.0%[172 µM]	?	i
CCOc1ccccc1CNC(=O)c1cccc2c1CCN2C(=O)CC	4.0%	3.9%	-0.9%	i
COc1cc(CNC(=O)c2ccc3c(c2)NC(C)(CNc2ccccc2)CO3)cc(OC)c1 (centres undefined)	1.0%	35.5µM*	?	i
Cc1ccc(-n2nc(C)c([C@H]3C=C[C@@H](OC(=O)Nc4ccc(C(C)C)cc4)C3)c2C)cc1Cl	-12.5%	28.2µM*	?	i
O=C1COc2ccc(-c3ccc(F)c(Cl)c3)nc2CN1Cc1nc2ccccc2s1	-10.3%	50.1µM*	?	i
O=C(Nc1ccccc1)C1CCN(C(=O)c2ncn3c2COC(c2ccc(F)cc2)C3)CC1 (centres undefined)	-7.3%	4.4%	-1.9%	?
COc1cccc(-c2cn3cc(C(=O)NCc4ccccc4F)nc3s2)c1	/	?	-24.8%	/
CC(C)Cn1c(=O)c(C(=O)N2CCCC2)nc2cccnc21	/	-4.5%[172 µM]	4.5%[138 µM]	/
Cc1nn(-c2ccccc2)c2c1C(C(C)C)N(C1CCN(C(=O)c3ccc(C(F)(F)F)cc3)CC1)C2=O (centres undefined)	/	3.4%	-0.5%	/
O=C(c1nc(-c2ccc(F)cc2)c2cnccn12)N1CCOCC1	11.4%[70.6 µM]	-16.6%[172 µM]	-12.2%[138 µM]	i
COc1ccccc1-c1cc(C(=O)NC(C)C)nn2cccc12	/	-18.6%	-11.5%	/
CC1(CNc2ccccc2)COc2ccc(C(=O)NCCc3ccccc3)cc2N1 (centres undefined)	-0.1%[70.6 µM]	?	28.2µM*	?
CN1c2cc(C(=O)Nc3ccc(Cl)c(Cl)c3)ccc2C(=O)N2CCCCC21 (centres undefined)	-22.8%	?	-24.1%	i
COCCn1cc2c3c(cccc31)CN(C(=O)c1cccc(C(F)(F)F)c1)CC2	-20.5%	?	31.6µM*	i
Cc1ccc(-n2cc(CN3CCN4CCCC4C3)c(-c3cccc(C)c3)n2)cc1 (centres undefined)	-3.3%	28.2µM*	25.1µM*	?
COc1ccc(-c2c(C(=O)NCCCc3ccccc3)nc3sccn23)cc1	/	?	35.5µM*	/
COCc1ccc2c(c1)c(OC(C)(C)C(=O)NCc1ccncc1)nn2Cc1cccnc1	-1.5%	-10.1%	?	i
COc1ccc(F)cc1-c1ccc(CN2CCCCC2C(=O)NCC(F)F)cc1 (centres undefined)	/	35.5µM*	?	/
O=C(NCc1cccc(Cl)c1)c1cc(-c2cccs2)c2cccn2n1	/	28.2µM*	?	/
FC(F)(F)c1cccc(Nc2ncc(-c3cccnc3)c3c2OCC3)c1	-16.3%[70.6 µM]	?	?	i
COc1ccc(NC(=O)O[C@@H]2C=C[C@H](c3c(C)nn(-c4ccc(C)c(Cl)c4)c3C)C2)cc1	-3.2%	?	?	i
